The assay can be described thus: modulators of CD8 T cell-vesicle binding, confirmation, cherry-picked primary hits, two concentrations (AID 2810).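 As to all read-outs here: lower values mean blocking of vesicle binding.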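 As to percent response (vesicle binding): ratio of mean FL2 vesicle stain of CD8+ cells to that row's control.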 Conditions: 2C CD8+ T cell-vesicle binding, flow cytometry; for double positive events: CD8+/vesicle+ events.
Setting [1] is: at 15.4 µM, stronger effect = lower value.

From PubChem BioAssay AID2810 (NMMLSC, 2010) come the findings set out here.

Hit rate of the full screen: of about 1,200 compounds, about 65 (5%) were called active.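 The calls were made as follows: active = at either tested dose, response and 90th-percentile vesicle-stain brightness of CD8 cells under set limits and under 9% cells vesicle-bound; inactive = the rest.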 Many of the other results were omitted from the sample, so actives are more common in it than they were.

Regarding `Cc1cc(C)c(C(=O)N2CCCC(N3CCN(c4ccc(F)cc4)CC3)C2)o1` (stereo not given), the double positive events came out at 39.2% (at 7.7 µM) and 14.9% under setting [1]. The percent response (vesicle binding) is 236% (inactive) under setting [1] and 688% (response, at 7.7 µM).
For `c1coc(-c2nc3c4c5c(sc4ncn3n2)CCCC5)c1`, in that order: 17.3%, 13.1%, 71% (inactive) and 187%.
For `CSCCC(NC(=O)c1ccc(=O)n(C)n1)c1nc2ccccc2[nH]1` (stereo not given), in that order: 14.9%, 0.9%, 42% (active) and 254%.
For `COCCNC(=O)c1c[nH]c2ccc(OC)cc2c1=O`, in that order: 18.7%, 13.1%, 154% (inactive) and 563%.
Turning to `CCn1c(=O)cc(SCC(=O)N(C)Cc2ccccc2)c2ccccc21`, the double positive events came to 24.8% (at 7.7 µM) and 14% under setting [1]. Moreover, the percent response (vesicle binding) is, setting by setting: under setting [1], 193% (inactive); (response, at 7.7 µM) 224%.
For `CN(CCCC(=O)N1CCN(c2ncccn2)CC1)S(=O)(=O)c1ccc(F)cc1`, in that order: 7%, 13.1%, 151% (inactive) and 122%.
The corresponding values for `Cc1cc(C)cc(NC(=O)C(=O)NCCCN2CCCC2=O)c1` are 10%, 9.4%, 138% (inactive) and 150%.
Consider `O=C(Nc1nc(-c2ccccc2)cs1)c1ccc(N2CCOCC2)c([N+](=O)[O-])c1`, for which the double positive events came to 8.4% (at 7.7 µM) and 25.6% under setting [1]. Besides, the percent response (vesicle binding) under setting [1] is 552% (inactive) and the percent response (vesicle binding) (response, at 7.7 µM) came out at 78.4%.
On to `Cc1ccc2oc(=O)c(/C=C(\O)c3sc(C)nc3C)nc2c1`, for which the double positive events worked out at 17.5% (at 7.7 µM) and 0.7% under setting [1]. Further, the percent response (vesicle binding) by setting is: under setting [1], 16.1% (active); (response, at 7.7 µM) 163%.
The corresponding values for `Cc1c(NC(=S)NC(=O)CCc2ccccc2)c(=O)n(-c2ccccc2)n1C` are 21.8%, 30.2%, 295% (inactive) and 278%.
Take `Cc1ccc(NC(=O)COC(=O)c2c(-c3ccccc3)noc2C)c(C)c1`: the double positive events reads like this: (at 7.7 µM) 5.6%; under setting [1], 14.4%. For the same molecule, the percent response (vesicle binding) reads like this: under setting [1], 137% (inactive); (response, at 7.7 µM) 226%.
The corresponding values for `CCOc1ccccc1NC(=O)c1ccc(F)c(S(=O)(=O)N2CCC3(CC2)OCCO3)c1` are 16.8%, 14.7%, 94.2% (inactive) and 132%.
The corresponding values for `CN(CC(=O)Nc1cccc(F)c1)C(=O)c1ccc(S(=O)(=O)N2CCCC2)cc1` are 28.6%, 10.5%, 176% (inactive) and 275%.
For `COc1ccc(C2(O)CCN(CCCCOc3ccccc3)CC2)cc1`, in that order: 12.9%, 31.8%, 292% (inactive) and 174%.
Consider `O=C1CC(c2nc3ccccc3[nH]2)CN1Cc1ccccc1` (stereo not given), for which the double positive events was 17.2% (at 7.7 µM) and 4.3% under setting [1]. For the same molecule, the percent response (vesicle binding) is 50.8% (active) under setting [1] and 341% (response, at 7.7 µM).
The corresponding values for `CCCCN(C(=O)CCCc1nc2ccccc2s1)c1c(N)n(CC(C)C)c(=O)[nH]c1=O` are 14.2%, 7.8%, 50.8% (inactive) and 386%.
The corresponding values for `Cc1cccc(C(=O)OCC(=O)Nc2ccc3c(c2)OCCO3)c1O` are 10.2%, 29.9%, 717% (inactive) and 113%.
For `Cc1ccc(C)c(OC(=O)c2cncc(Br)c2)c1`, in that order: 18.1%, 15.8%, 147% (inactive) and 268%.
In the case of `O=C(N/N=C/c1cccc(OC(=O)c2ccccc2Cl)c1)c1cccnc1`, the double positive events by setting is: (at 7.7 µM) 25.8%; under setting [1], 10%. The percent response (vesicle binding) runs as follows: under setting [1], 87% (inactive); (response, at 7.7 µM) 350%.
For `Cc1ccc(/C=N/Nc2ccc(F)cc2F)s1`, in that order: 17.7%, 29.3%, 280% (inactive) and 159%.
For `COc1ccc(NC(=S)N2CCN(c3ncccn3)CC2)c(OC)c1`, the double positive events amounted to 30.6% (at 7.7 µM) and 14.7% under setting [1]. The percent response (vesicle binding) by setting is: under setting [1], 195% (inactive); (response, at 7.7 µM) 246%.
For `CCCCn1c(N)c(N(CCOC)C(=O)c2c(CC)noc2C)c(=O)[nH]c1=O`, in that order: 8.2%, 14.5%, 132% (inactive) and 298%.
The corresponding values for `NC(=O)CCS(=O)(=O)CCN1CCN(S(=O)(=O)c2ccc3c(c2)CCC3)CC1` are 17.1%, 7.7%, 43.5% (active) and 183%.
The corresponding values for `C=CCN1C(=O)c2ccc(C(=O)N3CCN(S(=O)(=O)c4cccc(Cl)c4)CC3)cc2C1=O` are 12.4%, 26.8%, 118% (inactive) and 125%.
In turn, `Cc1cc(C(=O)COC(=O)Cc2ccc(Cl)cc2)c(C)n1C` yielded a double positive events (at 7.7 µM) of 13.6% and a double positive events under setting [1] of 22.5%. The percent response (vesicle binding) was 160% (inactive) under setting [1] and 226% (response, at 7.7 µM).
For `O=C(COc1ccccc1)NNC(=O)c1ccc(Cl)cc1`, in that order: 27.8%, 8%, 220% (inactive) and 616%.
With `CC(OC(=O)c1ccc2c(c1)C(=O)N(Cc1ccncc1)C2=O)C(=O)Nc1cccc(Cl)c1Cl` (stereo not given), the double positive events was found to be 16.7% (at 7.7 µM) and 30.5% under setting [1]. For the same molecule, the percent response (vesicle binding) reads like this: under setting [1], 343% (inactive); (response, at 7.7 µM) 266%.
In the case of `O=C(CCc1ccccc1)N1CCN(CCO)CC1`, the double positive events reads like this: (at 7.7 µM) 35.8%; under setting [1], 14.4%. The percent response (vesicle binding) is, setting by setting: under setting [1], 151% (inactive); (response, at 7.7 µM) 239%.
As for `CCCc1cc(=O)[nH]c(SCC(=O)N2c3ccccc3CC2C)n1` (stereo not given), the double positive events is 26.4% (at 7.7 µM) and 4.8% under setting [1]. Also, the percent response (vesicle binding) is 139% (inactive) under setting [1] and 285% (response, at 7.7 µM).
The corresponding values for `CCOc1ccc(-c2cn(-c3ccc(OC)cc3)c(SC)n2)cc1` are 11.4%, 13.4%, 155% (inactive) and 303%.
For `CCOc1ccc(-c2csc(NNC3=NCCCCC3)n2)cc1`, in that order: 15.2%, 1.4%, 52.5% (active) and 178%.
Consider `CCN(CC)CCNC(=O)CCCNC(=O)Cn1cnc2sc(C)c(C)c2c1=O`, for which the double positive events came to 39.3% (at 7.7 µM) and 4.7% under setting [1]. The percent response (vesicle binding) was 131% (inactive) under setting [1] and 375% (response, at 7.7 µM).
The corresponding values for `CSc1ccccc1NC(=O)CN(C)C(=O)c1ccc2c(c1)OCCO2` are 45.7%, 7.6%, 133% (inactive) and 295%.
The corresponding values for `Cc1cccc(C(=O)OCC(=O)NN2C(=O)NC3(CCC(C)CC3)C2=O)c1O` (stereo not given) are 19.9%, 5.2%, 35.3% (active) and 181%.
In turn, `COc1ccc(NC(=O)Nc2c(O)ccc3ccccc23)cc1` had a double positive events (at 7.7 µM) of 5.2% and a double positive events under setting [1] of 17.7%. In addition, the percent response (vesicle binding) reads like this: under setting [1], 132% (inactive); (response, at 7.7 µM) 173%.
For `COc1cc2c(-c3cc(F)cc(F)c3)c(-c3ccsc3)oc(=O)c2cc1OC`, in that order: 37.8%, 28.1%, 275% (inactive) and 271%.
The corresponding values for `COc1ccc([C@H]2CC(=O)C=C(c3c(C)cc(C)cc3C)C2)cc1` are 12.5%, 5.7%, 49.9% (active) and 132%.
For `COc1cc(F)c(C2=CC(=O)C[C@H](c3ccc(F)cc3)C2)cc1F`, in that order: 24.2%, 13.4%, 170% (inactive) and 320%.
In turn, `Nc1nc(SCCO)[nH]c(=O)c1NC(=O)c1ccc(Br)o1` displayed a double positive events (at 7.7 µM) of 11.9% and a double positive events under setting [1] of 25.8%. The percent response (vesicle binding) by setting is: under setting [1], 393% (inactive); (response, at 7.7 µM) 383%.
The corresponding values for `CCOC(=O)N1CCN(Cc2nc(-c3ccc(C)cc3)no2)CC1` are 14.7%, 4.6%, 63% (inactive) and 286%.
For the molecule `CCOCC(=O)Nc1ccc(S(=O)(=O)N2CCC(c3nc4ccccc4[nH]3)CC2)cc1`, the double positive events reads like this: (at 7.7 µM) 7.3%; under setting [1], 21.4%. Further, the percent response (vesicle binding) runs as follows: under setting [1], 156% (inactive); (response, at 7.7 µM) 124%.
The corresponding values for `CC1c2ccsc2CCN1C(=O)NC(=O)c1ccc(Cl)cc1` (stereo not given) are 20.6%, 18.4%, 185% (inactive) and 486%.
For `CCOC(=O)C1(CC2CCCCO2)CCN(S(=O)(=O)c2ccc(C)s2)CC1` (stereo not given), in that order: 17.8%, 18.7%, 122% (inactive) and 196%.
As to `CCc1ccccc1NC(=O)NCc1ccc2c(c1)OCO2`, the double positive events is, setting by setting: (at 7.7 µM) 17.2%; under setting [1], 20%. For the same molecule, the percent response (vesicle binding) is, setting by setting: under setting [1], 361% (inactive); (response, at 7.7 µM) 479%.
The corresponding values for `Cc1ccccc1CS(=O)(=O)CCC(=O)N1CCN(c2ccc(N3CCOCC3)nn2)CC1` are 9%, 3.1%, 18.4% (active) and 160%.
